About 2,100 (0.66%) of roughly 320,000 compounds were called active. About 53% were inconclusive and are not listed. The sample holds actives, similar compounds and a random draw of the others, so the mix is not that of the screen. Calls come from the whole dose curve; as a rule, active = well fitted inhibition curve with a large enough effect in the signal ratio, with a control signal flat (not every such curve was filed as active); inconclusive = small, poorly fitted or top-dose-only effect, or effect the other way, or a change in a side signal; inactive = flat fitted curve, though single readings scatter; the % refers to the signal ratio.
Test: qHTS Assay for Lipid Storage Modulators in Drosophila S3 Cells;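 for cell number change: cells counted by Cell Tracker Red CMTPX staining in the red channel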
Details: BODIPY lipid droplet fluorescence, 18-24 h, cells fed with added oleic acid; cell number change: measured here: cell count max response; series mostly up to 46.1 µM
Method in brief: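 Laser-scanning cytometry quantifies lipid droplet accumulation (500–530 nm total intensity; droplet/cell object ratio) in oleic acid-fed (400 uM added) Drosophila S3 cells treated with a concentration series. 20 uM Triacsin C defined 100% inhibition.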
Potency is the fitted concentration of half-maximal effect.

SMILES | Potency | cell number change
O=C(CCN1C(=O)S/C(=C\c2ccccc2)C1=O)NC1CCS(=O)(=O)C1 (centres undefined) | inactive | -15.9%
Cc1ccccc1-n1c(SCC(=O)N2CCOCC2)nc(O)c(Cc2ccccc2)c1=O | inactive | 15.6%
CC(=O)Nc1nc(=O)c2ccccc2s1 | inactive | -8.23%
O=C(CC1C(=O)NCCN1Cc1ccccc1)NC1CCCCCC1 (centres undefined) | inactive | 13.2%
Cc1cccc(C(=O)O/N=C/c2ccc(Br)cc2)c1 | inactive | 7.42%
Cc1nn(-c2ccccc2)c(Cl)c1C(=O)N1CCN(c2ncnc3c2cnn3-c2ccccc2)CC1 | 7.31 µM (active) | -25.9%
CC(C)Cn1c(=O)c2sccc2n2c(CCCC(=O)NC3CCN(Cc4ccccc4)CC3)nnc12 | inactive | 6.76%
Cc1ccccc1N(CC(=O)NCc1ccco1)C(=O)CCC(=O)Nc1nccs1 | inactive | 7.88%
O=C(COC(=O)c1cccc(C(=O)OCC(=O)NC2CCCCC2)n1)NC1CCCCC1 | 20.6 µM (active) | -17.1%
CC(=O)C(=Cc1ccc(O)cc1)C(C)=O | inactive | -7.54%
O=C1CCCN1CCCNS(=O)(=O)c1ccc(F)c(F)c1 | inactive | 3.84%
O=C1OCc2ccc(NC(=O)c3ccccc3C(=O)O)cc21 | inactive | 2.9%
Cc1ncoc1C(=O)Nc1cccc(Cl)c1C | inactive | 
Nc1cccnc1Sc1cccc(Cl)c1 | inactive | -17.5%
Oc1ccc[n+](CCCCC[n+]2cccc(O)c2)c1 | inactive | -10%
COc1ccc(CCNC(=O)c2ccc3c(c2)NC(=O)C(CSCc2cc(C)ccc2C)N3)cc1OC (centres undefined) | 23.1 µM (active) | 3.36%
O=C(NCC1CCCO1)c1ccc(NS(=O)(=O)c2cccc([N+](=O)[O-])c2)cc1 (centres undefined) | inactive | 5.5%
C=CCN1C(=O)C(CC(=O)NCC)SC1=Nc1ccccc1OC (centres undefined) | inactive | -0.552%
O=C(Nc1cccc(NC(=O)c2ccc(Br)o2)c1)c1ccccc1 | inactive | -12.9%
CN(C)CCNC(=O)c1sc2nc(-c3ccccc3)cc(C(F)(F)F)c2c1N | inactive | -18.7%
NC(=O)c1c(NC(=O)c2ccccc2)sc2c1CCC2 | inactive | -24.3%
O=C1c2ccccc2NC(c2cccc([N+](=O)[O-])c2)N1CCc1ccccc1 (centres undefined) | 5.8 µM (active) | 8.73%
CCC(C(=O)Nc1cccnc1)n1c(=O)[nH]c2ccccc2c1=O (centres undefined) | 18.4 µM (active) | -16%
COc1ccc(NC(=O)CCN2CCCC(C)C2)cc1 (centres undefined) | inactive | 17%
O=C(NC1CCCC1)C1CCC(=O)N1C1CCCCC1 (centres undefined) | inactive | 1.84%
